SMN2 splice up: SMN2 splice variant enhancement; HEK293 SMN2-luciferase splicing reporter, luminescence, 30-36 h; Potency, µM (series often up to 46.1 µM), for the others: at the highest dose activity change, positive = activation, most hits filed as activators; 210,000 compounds, 2.8% hits; also: % of control where 0% means no effect; nearly all actives have a fitted effect of over 55% in size
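qHTS luciferase splicing reporter: luminescence rises when SMN2 exon 7 is included in transfected HEK293 cells. Compound exposure lasted 30-36 h at 37C, with 4.5 mM final sodium butyrate as control, followed by a ONE-Glo read.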
FLuc modulator: counter-screen for miR-21 project: firefly luciferase inhibitors or activators; P08659; purified FLuc, Km substrates, luminescence inhibition; Potency, µM (series often up to 57.5 µM), inactives show at the highest dose activity change, negative = inhibition, usual class: inhibitors; 360,000 compounds, 6.9% hits;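 also: plate controls were vehicle for no effect and reference inhibitor for full effect; nearly all actives have a fitted effect of over 55% in size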
Target sequence (P08659 whole entry, looked up): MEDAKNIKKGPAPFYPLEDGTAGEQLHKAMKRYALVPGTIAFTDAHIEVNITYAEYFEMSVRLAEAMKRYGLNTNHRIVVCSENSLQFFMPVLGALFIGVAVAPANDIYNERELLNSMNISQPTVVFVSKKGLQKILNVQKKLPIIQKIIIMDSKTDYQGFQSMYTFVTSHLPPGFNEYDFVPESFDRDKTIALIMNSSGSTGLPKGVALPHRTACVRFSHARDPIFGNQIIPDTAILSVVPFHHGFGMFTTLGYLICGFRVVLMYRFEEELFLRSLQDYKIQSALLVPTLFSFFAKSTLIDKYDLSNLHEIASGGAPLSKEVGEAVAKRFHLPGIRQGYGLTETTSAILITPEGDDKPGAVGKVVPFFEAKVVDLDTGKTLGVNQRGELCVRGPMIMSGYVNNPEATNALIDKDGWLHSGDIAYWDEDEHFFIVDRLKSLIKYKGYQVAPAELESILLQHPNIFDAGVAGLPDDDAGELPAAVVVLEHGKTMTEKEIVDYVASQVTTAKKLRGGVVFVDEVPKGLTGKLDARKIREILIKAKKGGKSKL
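Purified P. pyralis luciferase, 10 nM final, with Km-level 10 uM D-luciferin and 10 uM ATP in 50 mM Tris acetate pH 7.5, 10 mM Mg acetate, 0.01% Tween-20, 0.05% BSA; 6-point qHTS titration about 60 µM downward; luminescence read.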
ELG1 DNA repair: ELG1-dependent DNA repair inhibition; Potency, µM (top dose mostly 46.1 µM), inactives show top-dose activity change, negative = inhibition, actives largely listed as inhibitors; 330,000 compounds, 2.3% hits; HEK293T ELG1-luciferase reporter, luminescence, 16 h; DNA damage induced by 5-fluorouridine; AID 504467; also: % is scaled to controls: 0 for no effect and ±100 for the full control effect; nearly all actives have a fitted effect of over 55% in size
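Overnight (16 hr) co-exposure of 2,000 cells/well to 5-fluorouridine and compound at 37 °C preceded detection. Luciferase was quantified via ONE-Glo luminescence; loss of signal denotes inhibition.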
NPC1 prom act: activators of NPC1 promoter; 320,000 compounds, 2.4% hits; Potency, µM (highest dose often 9.22 µM), for the others: top-dose activation, actives largely listed as activators; Huh7 NPC1 promoter luciferase reporter, 24 h; also: % of control where 0% means no effect; nearly all actives have a fitted effect of over 60% in size
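Luciferase expression driven by the NPC1 promoter was measured in stably transfected Huh7 cells after a 24 h compound incubation, using a luciferase reagent and a luminescence read.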
ELG1 genotoxic: induces genotoxicity in HEK293T cells with luciferase-tagged ELG1 | HEK293T ELG1-luciferase reporter, luminescence, 16 h | AID 504466 | Potency, µM (top dose mostly 46 µM), for inactives: at the top dose activity change, positive = activation, usual class: activators | 330,000 compounds, 1.3% hits; also: % of control where 0% means no effect; nearly all actives have a fitted effect of over 60% in size
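Luminescence read-out: rising ELG1-luciferase signal, reflecting elevated ELG1 protein under genetic stress, flags genotoxic compounds. Cells were treated for 16 hr at 37 °C before ONE-Glo detection.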
Rab9 promoter act: activators of Rab9 promoter; 320,000 compounds, 2.8% hits; Potency, µM (series often up to 9.22 µM), inactives show at the highest dose activation, negative = inhibition, usual class: activators; Huh7 Rab9 promoter-luciferase reporter, luminescence, 24 h; AID 485297; also: % of control where 0% means no effect; nearly all actives have a fitted effect of over 60% in size
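Huh7 cells stably carrying Rab9 promoter–luciferase reporter, plated 1500 cells/well, compound added after 2 h and incubated 24 h at 37 °C; luciferase luminescence then read after 10 min with detection reagent.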
Starred values were filed as active, the others as inactive; ? = inconclusive; . = no result given; [ ] = remark or other dose. Rows were chosen to be rich in hits. Some 9.2% of all compounds tested hit in one or more screens of this group. Calls follow the shape of the dose curve; as a rule, active = well fitted curve in the direction sought with a large enough effect; inconclusive = small, poorly fitted or top-dose-only effect, or another doubt; inactive = no such curve, though single readings can be large; an effect the other way counts as inactive or inconclusive. Potency is read from the fitted curve at half-maximal effect.

SMILES	SMN2 splice up	FLuc modulator	ELG1 DNA repair	NPC1 prom act	ELG1 genotoxic	Rab9 promoter act
CCCC(c1nnnn1CC1CCCO1)N1CCN(c2nc3ccccc3s2)CC1 (stereo not given)	-29%	0%	23µM*	-2%	-5%	1%
CC(=O)Cn1ncc(Br)c(Br)c1=O	-108%	8%	?	-41%	-21%	-43%
CC(C)N=C1NN=C(c2cccs2)CS1	11µM*	24µM*	?	3.2µM*	?	0.79µM*
CC1(C)Cc2c(C#N)c(NCCN3CCOCC3)nc(-c3ccco3)c2CO1	1%	-4%	?	-4%	-14%	11%
O=C(Nc1cccnc1)Nc1ccccn1	-4%	-15%	6%	3%	4%	3%
C=CCC(O)(CC=C)CNC(=O)C1CCC(=O)N(CCCc2ccccc2)C1 (stereo not given)	.	0%	-15%	1%	-2%	-1%
Cc1ccc(NCC(=O)Nc2cccc(S(=O)(=O)N(C)C)c2)cc1S(=O)(=O)N1CCCCCC1	.	4%	-20%	-16%	-2%	-20%
CN(C(=O)C1CCCO1)c1nnc(-c2ccccn2)s1 (stereo not given)	3%	15µM*	?	12%	?	25%
O=C(Cn1[nH]c(=O)c2ccccc2c1=O)OCC(=O)c1ccc(Br)cc1	.	1%	14%	-1%	2%	2%
CCSC1(SCC)N=C(N)C2(C#N)C(c3ccccc3)NC3=C(CCC3)C12C#N (stereo not given)	20%	-1%	16%	6%	-3%	8%
Cc1cccc(NC(=O)c2ccc(OC3CSC3)cc2)c1	18µM*	1.9µM*	?	2.5µM*	10µM*	4µM*
COC(=O)c1cccc(-n2c(=O)n(Cc3ccccc3)c(=O)c3[nH]cnc32)c1C	.	2%	-16%	-5%	-2%	1%
O=C1NC(=S)S/C1=C\c1cc2ccccc2nc1N1CCCCC1	.	-1%	16µM*	-4%	-15%	-3%
Cc1cnc(C(=O)Nc2nnc(C3CC3)s2)cn1	21%	-16%	?	20%	?	26%
O=C(Nc1nc2ccsc2c(=O)s1)C1CCC1	.	19µM*	?	?	?	?
CCn1nc(NS(=O)(=O)c2ccc([N+](=O)[O-])cc2)c2cc3ccc(C)cc3nc21	.	?	-11%	-4%	-4%	-3%
COc1ccc2c(c1)OC/C(=C/c1cccs1)C2=O	.	0.43µM*	?	?	12µM*	?
O=C(Nc1ccc2nccnc2c1)Nc1ccccc1Cl	.	?	?	?	-2%	?
CCOc1ccc(NC(=O)c2cc(C3CC3)nc3c2cnn3C(C)C)cc1OC	.	.	?	0%	-1%	2%
CCCn1c(NCc2ccco2)nc2ccccc21	?	0%	0%	0%	2%	-7%
CCOC(=O)c1sc(NC(=O)c2ccc(S(=O)(=O)N3CCCCCC3)cc2)nc1-c1ccccc1	-78%	5%	13µM*	-3%	-10%	-2%
Fc1ccc(/C=N/Nc2cc(N3CCOCC3)ncn2)cc1	.	?	?	?	17%	?
N#C/C(=N\Nc1ccccc1)C(=N)N1CCCCCC1	.	3.4µM*	?	1.8µM*	?	1µM*
CCOc1ccc(C2C(C(N)=O)=C(C)Nc3nc(SCc4ccccc4F)nn32)cc1 (stereo not given)	-4%	-3%	.	.	.	.
COc1cccc(OCc2cc(C(=O)N(C)CCOc3ccc(C)cc3)no2)c1	.	13µM*	?	3.5µM*	?	2.8µM*
SMILES	SMN2 splice up	FLuc modulator	ELG1 DNA repair	NPC1 prom act	ELG1 genotoxic	Rab9 promoter act
C(=C\c1cc(/C=C/c2ccccc2)ncn1)/c1ccccc1	-5%	12µM*	?	7%	?	10%
COc1ccc(N(C)S(=O)(=O)c2cccc(C(=O)OC(C(=O)Nc3cc(C)cc(C)c3)c3ccccc3)c2)cc1 (stereo not given)	16µM*	6%	-4%	12%	-2%	-2%
COc1ccccc1Nc1nnc(SCC2CCCCO2)s1 (stereo not given)	?	1.5µM*	?	3.5µM*	?	2.5µM*
COCCNS(=O)(=O)c1cc(C(=O)O)ccc1OC	.	0%	8%	1%	0%	0%
COc1cc(C(=O)NNC(=O)C2CC2)cc(OC)c1OC	.	-1%	-10%	-3%	-9%	-2%
Cc1ccc2nc(-c3ccccc3)cc(C(=O)NCCCn3ccnc3)c2c1	.	21µM*	-3%	1%	-2%	0%
COc1cccc(/C=N/NC(=O)c2cccc3ccccc23)c1	.	-11%	-12%	10%	-6%	-2%
O=C(c1ccccc1)c1ccc2c(c1)OCCOCCOCCOCCO2	.	-5%	?	7%	-4%	-4%
Cc1nc(NC(=O)c2cnccn2)ccc1Br	.	8.5µM*	?	2.8µM*	?	2µM*
S=C(NCCc1ccccc1)Nc1ccc(Cl)cc1	10µM*	17µM*	?	24%	12%	23%
O=[N+]([O-])c1ccc(CSc2nc3ccccc3o2)cc1	7.9µM*	2.4µM*	?	0.63µM*	?	0.89µM*
O=C(c1ccccc1)c1ccc(N2CCCC2)cc1	25µM*	6.7µM*	?	3.2µM*	3.7µM*	2.5µM*
O=C(CO/N=C/c1ccc(OC(F)F)cc1)NCc1ccco1	1%	0%	27%	-5%	-5%	0%
Cc1ccc2nc(-c3cccnc3SCC(=O)N3c4ccccc4CC3C)[nH]c2c1 (stereo not given)	14µM*	5.4µM*	?	?	?	?
CC(C)c1ccc(C(=O)CSc2ncn[nH]2)cc1	29%	9.5µM*	?	?	?	?
CCN(c1ccccc1)S(=O)(=O)c1ccc(NC(=S)NC(=O)c2cccs2)cc1	-32%	-1%	13µM*	-2%	-14%	-4%
COc1ccccc1N=c1sc2ccccc2n1C	-25%	-7%	12%	0%	6%	-2%
O=C(N/N=C/c1ccc[nH]1)c1cc(-c2cccs2)nc2ccccc12	1%	15µM*	?	-5%	-15%	-1%
COc1ccc(NC(=O)CCNS(=O)(=O)c2cc(Br)cnc2N)c(OC)c1	.	0%	21%	-2%	-4%	-3%
COc1ccc2c(c1)CCc1c(-c3noc4c3CCc3cc(OC)ccc3-4)noc1-2	-10%[9.22 µM]	.	.	.	.	.
COc1cccc(NC(=O)c2sc3nc(C)c(C(=O)Nc4ccc(C)cc4C)c(-c4ccc(Br)cc4)c3c2N)c1	13µM*	-5%	.	.	.	.
CC1(C)CC(=O)c2cnc(N3CCc4ccccc4C3)nc2C1	-35%	2.7µM*	?	2.8µM*	1.8µM*	?
COc1cc2nc(SCC(=O)c3ccc(Br)cc3)n3nc(C)nc3c2cc1OC	-6%	-2%	4.1µM*	-4%	-1%	-6%
O=C(c1ccc(F)cc1F)N1CCN(c2ncccn2)CC1	-1%	-3%	-6%	2%	0%	0%
COc1ccc(/C=C2/C(=O)ON=C2c2ccccc2)cc1OC	7%	11µM*	?	-6%	15%	-8%
Cc1cccc(NC(=O)c2ccc(N3CCCCC3)c([N+](=O)[O-])c2)n1	6.3µM*	4.8µM*	?	2.8µM*	?	2µM*
